A selection: hits, their analogues and other compounds. The true share with any hit is near 9.2%.
SMN2 splice enh – qHTS Assay for Enhancers of SMN2 Splice Variant Expression; HEK293 SMN2-luciferase splicing reporter, luminescence, 30-36 h; Potency, µM (top dose mostly 46.1 µM), inactives show at the highest dose activity change, positive = activation, actives largely listed as activators; actives 2.8% (n = 210,000); AID 1458, 2008; also: % of control where 0% means no effect; nearly all actives have a fitted effect of over 55% in size
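HEK293 cells carry an SMN2 minigene-luciferase reporter in which exon 7 inclusion puts luciferase in frame. Cells were seeded at 2000 cells/well, attached for 10-12 hours, then exposed to compounds for 30-36 hours at 37C before ONE-Glo luminescence.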
NPC1 promoter act – qHTS Assay for NPC1 Promoter Activators | Huh7 NPC1 promoter luciferase reporter, 24 h | Potency, µM (highest dose often 9.22 µM), without a hit: top-dose activation, actives largely listed as activators | actives 2.4% (n = 320,000) | AID 485313, 2010; also: % of control where 0% means no effect; nearly all actives have a fitted effect of over 60% in size
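In 1536-well qHTS, Huh7 cells harboring an NPC1 promoter–luciferase construct received compound for 24 h; activation was quantified by luminescence following luciferase reagent addition.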
Rab9 promoter act – qHTS Assay for Rab9 Promoter Activators; AID 485297, 2010; Huh7 Rab9 promoter-luciferase reporter, luminescence, 24 h; actives 2.8% (n = 320,000); Potency, µM (doses to about 9.22 µM), inactives show at the top dose activation, negative = inhibition, actives largely listed as activators; also: % of control where 0% means no effect; nearly all actives have a fitted effect of over 60% in size
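Steps: seed 1500 Huh7 Rab9-luc cells per well, rest 2 h at 37 °C; add compound in DMSO; incubate 24 h; add luciferase reagent, 10 min ambient; read luminescence.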
ELG1 repair inh – qHTS screen for small molecules that inhibit ELG1-dependent DNA repair in human embryonic kidney (HEK293T) cells expressing luciferase-tagged ELG1; actives 2.3% (n = 330,000); Potency, µM (highest dose often 46.1 µM), for inactives: at the top dose activity change, negative = inhibition, most hits filed as inhibitors; HEK293T ELG1-luciferase reporter, luminescence, 16 h; DNA damage induced by 5-fluorouridine; AID 504467, 2011; also: % is scaled to controls: 0 for no effect and ±100 for the full control effect; nearly all actives have a fitted effect of over 55% in size
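Step one: seed 2,000 cells per well. Step two: pin-transfer compound or DMSO alongside 5-fluorouridine. Step three: incubate 16 hr, 37 °C, 5% CO2. Step four: add ONE-Glo, wait 30 min, read luminescence.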
FLuc counter – qHTS profiling assay for firefly luciferase inhibitor/activator using purifed enzyme and Km concentrations of substrates (counterscreen for miR-21 project); purified FLuc, Km substrates, luminescence inhibition; Potency, µM (series often up to 57.5 µM), for inactives: at the top dose activity change, negative = inhibition, actives largely listed as inhibitors; actives 6.9% (n = 360,000);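 also: plate controls were vehicle for no effect and reference inhibitor for full effect; nearly all actives have a fitted effect of over 55% in size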
Target sequence (P08659 whole entry, looked up): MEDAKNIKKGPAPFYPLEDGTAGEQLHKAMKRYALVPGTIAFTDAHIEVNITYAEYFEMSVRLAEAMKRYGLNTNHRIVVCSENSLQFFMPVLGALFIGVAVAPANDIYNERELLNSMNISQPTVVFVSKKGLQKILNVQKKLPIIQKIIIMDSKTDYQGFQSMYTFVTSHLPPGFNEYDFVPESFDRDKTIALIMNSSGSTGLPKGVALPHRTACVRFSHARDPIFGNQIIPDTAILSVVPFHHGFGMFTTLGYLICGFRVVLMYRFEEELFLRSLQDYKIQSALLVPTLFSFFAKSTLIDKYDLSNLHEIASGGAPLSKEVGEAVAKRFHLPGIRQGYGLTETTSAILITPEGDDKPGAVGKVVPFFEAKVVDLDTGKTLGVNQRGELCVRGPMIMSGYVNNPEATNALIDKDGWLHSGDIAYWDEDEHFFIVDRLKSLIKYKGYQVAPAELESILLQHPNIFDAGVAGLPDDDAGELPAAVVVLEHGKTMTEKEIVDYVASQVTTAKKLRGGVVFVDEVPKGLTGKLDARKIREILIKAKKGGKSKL
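Purified P. pyralis luciferase, 10 nM final, with Km-level 10 uM D-luciferin and 10 uM ATP in 50 mM Tris acetate pH 7.5, 10 mM Mg acetate, 0.01% Tween-20, 0.05% BSA; 6-point qHTS titration about 60 µM downward; luminescence read.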
ELG1 genotoxic – qHTS screen for small molecules that induce genotoxicity in human embryonic kidney (HEK293T) cells expressing luciferase-tagged ELG1; HEK293T ELG1-luciferase reporter, luminescence, 16 h; Potency, µM (series often up to 46 µM), for inactives: top-dose activity change, positive = activation, usual class: activators; actives 1.3% (n = 330,000); AID 504466, 2011; also: % of control where 0% means no effect; nearly all actives have a fitted effect of over 60% in size
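Cells (2,000/well) expressing the ELG1-luciferase fusion are dosed by pin tool and kept 16 hr at 37 °C, 5% CO2. Signal comes from ONE-Glo luciferase reagent after 30 min at room temperature.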
Numbers without * were called inactive; ? = inconclusive; . = no result given; [ ] = remark or other dose. Calls follow the shape of the dose curve; as a rule, active = well fitted curve in the direction sought with a large enough effect; inconclusive = small, poorly fitted or top-dose-only effect, or another doubt; inactive = no such curve, though single readings can be large; an effect the other way counts as inactive or inconclusive. Potency is read from the fitted curve at half-maximal effect.

SMILES | SMN2 splice enh | NPC1 promoter act | Rab9 promoter act | ELG1 repair inh | FLuc counter | ELG1 genotoxic
Cc1ccc(/C=C/C(=O)N2CCCC(C)C2)cc1 (stereo not given) | 1.12µM* | 1.26µM* | 2.24µM* | ? | 3.01µM* | 9.2µM*
COc1cc(NC(=O)Nc2cccc(Cl)c2)c(C(=O)O)cc1OC | . | -7.2% | -2.7% | ? | 26.9µM* | 6.1%
CCOC(=O)c1cc2c(C)n(-c3ccc(N(C)C)cc3)c(C)c2cc(C(=O)OCC)c1=O | -22.6% | 28.7% | ? | ? | 1.69µM* | 2.0%
Cc1cc(/C=C2\NC(=S)N(C)C2=O)ccc1N1CCCC1 | . | ? | 3.55µM* | 1.7% | 7.57µM* | ?
O=C(c1ccc(Cl)cc1)c1cnc(-c2ccccc2)s1 | 3.4% | 2.24µM* | 2.82µM* | ? | ? | 12.7%
COc1ccccc1NC(=O)N1CCC(c2nc3cc(C)c(C)cc3[nH]2)CC1 | 12.3% | -7.6% | -26.4% | 10.7% | ? | ?
CC(=O)c1ccc(OCc2cc(C(=O)N3CCN(c4ccccc4)CC3C)no2)cc1 (stereo not given) | . | 1.58µM* | 1.26µM* | ? | 8.49µM* | ?
CCCCCN(C(=O)CCC(=O)OCc1ccc(Cl)cc1Cl)c1c(N)n(CCCC)c(=O)[nH]c1=O | . | 1.2% | -0.9% | -16.5% | -0.3% | -4.2%
Cc1c(C(=O)Nc2cccnc2Cl)oc2ccccc12 | . | 2.51µM* | 3.16µM* | ? | ? | ?
CCC(C)NC(=S)N(Cc1cc2cc(C)ccc2n2nnnc12)CC(C)(C)NC(C)C (stereo not given) | . | -3.0% | -0.3% | 5.2% | 6.6% | 0.6%
Cn1cc(Cl)c(C(=O)Nc2nc3ccc(Cl)cc3s2)n1 | 22.4µM* | 2.82µM* | 1.41µM* | ? | 3.38µM* | ?
O=C(/C=C/c1ccccc1Cl)NC(=S)Nc1ccccc1C(=O)NC1CCCCC1 | 10.5% | 13.0% | ? | 15.3% | 16.9µM* | 2.8%
Oc1ccc(O)cc1 | 9.5% | -31.9%[46.1 µM] | -42.4%[46.1 µM] | . | . | .
Cn1c(=O)oc2cc(S(=O)(=O)N3CCCC(C(=O)Nc4ccc(Br)cc4F)C3)ccc21 (stereo not given) | 2.2% | . | . | . | -2.7% | .
CCOC(=O)N1CCN(c2ncnc3c2[nH]c2ccc(F)cc23)CC1 | -68.2% | -7.5% | -11.0% | 11.6µM* | -0.7% | -13.8%
O=C(Nc1nc2c(s1)CCc1ccccc1-2)c1ccco1 | 15.8µM* | ? | ? | ? | 16.9µM* | 10.7%
Cn1ccc(C(=O)Nc2ccc(Br)cc2Br)n1 | 5.01µM* | 3.55µM* | 3.16µM* | ? | 3.01µM* | 4.61µM*
CCC(C)N1C(=O)S/C(=C/c2ccc(N3CCOCC3)cc2C)C1=O (stereo not given) | -16.4% | ? | ? | ? | 7.57µM* | 15.2%
CCOc1ccc(CCNC(=O)Cn2nc(-c3ccc(C)cc3)ccc2=O)cc1OCC | . | . | . | . | -7.2% | .
COc1ccc(S(=O)(=O)NCC2CCC(C(=O)NCc3ccc(F)cc3)CC2)cc1 (stereo not given) | . | -0.3% | -1.6% | -4.3% | -1.6% | 8.5%
CCc1cccc(NC(=O)Cn2c(=O)n(Cc3ccccc3)c(=O)c3c2c2cc(OC)ccc2n3C)c1 | . | . | . | . | -3.3% | .
O=C(CSc1nnc(Nc2ccccc2F)s1)Nc1cccc(S(=O)(=O)N2CCCCC2)c1 | 5.6% | 0.7% | 4.4% | -10.8% | 13.5µM* | 1.9%
CCOc1ccc(CCNC(=O)Cn2ncc3c([nH]c4ccccc43)c2=O)cc1OCC | . | . | . | . | -1.4% | .
COc1ccccc1NC(=O)Cn1c(=O)n(Cc2ccccc2)c(=O)c2c1c1cc(C)ccc1n2C | . | . | . | . | -1.1% | .
O=C(COC(=O)CNS(=O)(=O)c1ccccc1)Nc1ncc(Cl)cc1Cl | . | -2.0% | -1.1% | 9.0% | -0.7% | 5.2%
CCc1ccc(NC(=O)CC2C(=O)N(c3cccc(C)c3)C(=O)N2CCC(C)C)cc1 (stereo not given) | . | . | . | . | -5.1% | .
COc1ccccc1Nc1nnc(SCC2CCCCO2)s1 (stereo not given) | ? | 3.55µM* | 2.51µM* | ? | 1.51µM* | ?

From PubChem BioAssay
